This is part of a sample that, as a whole, favours compounds with a hit. Of some 83,000 tested, about 20% had one in any assay.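 Testing used 96-well plates and a 48-hour single-concentration exposure. Example: -40 means 40% of the starting cells died.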 Calls of active or inactive are those of the source. Rule for the calls: active = growth percent below 10; inactive = the rest.
Legend:
Experiment in all cases: NCI-60 one-dose screen, 48 h (100 = growth as untreated, 0 = no growth, -100 = all killed)
OVCAR-8 ovarian = conditions: 10 µM unless noted
OVCAR-5 ovarian = conditions: 10 µM unless noted
OVCAR-4 ovarian = conditions: 10 µM unless noted
SK-OV-3 ovarian = conditions: 10 µM unless noted
IGROV1 ovarian = conditions: 10 µM unless noted
OVCAR-3 ovarian = conditions: 10 µM unless noted
HS 578T breast = conditions: 10 µM unless noted
NCI/ADR-RES ovarian = conditions: 10 µM unless noted
T-47D breast = conditions: 10 µM unless noted
BT-549 breast = conditions: 10 µM unless noted
MDA-MB-435 melanoma = conditions: 10 µM unless noted
SW-620 colon = conditions: 10 µM unless noted
MCF7 breast = conditions: 10 µM
HCT-116 colon = conditions: 10 µM unless noted
HCC-2998 colon = conditions: 10 µM unless noted
KM12 colon = conditions: 10 µM unless noted
RPMI-8226 leukemia = conditions: 10 µM unless noted

Measured: growth

O=C(NC1C(O)OC(CO)C(O)C1O)NS(=O)(=O)c1ccc(Cl)cc1 (centres undefined)
inactive: OVCAR-8 ovarian 102% | OVCAR-5 ovarian 99.7% | OVCAR-4 ovarian 105% | SK-OV-3 ovarian 105% | IGROV1 ovarian 107% | OVCAR-3 ovarian 112% | HS 578T breast 98.7% | NCI/ADR-RES ovarian 105% | T-47D breast 91.3% | BT-549 breast 108% | MDA-MB-435 melanoma 100% | SW-620 colon 100% | MCF7 breast 98.2% | HCT-116 colon 96.9% | HCC-2998 colon 115% | KM12 colon 104%

CC[C@H](C)[C@@H](C(=O)OC)n1cc(CNC(=O)[C@@H](Cc2ccccc2)NC(=O)OCc2ccccc2)nn1
inactive: RPMI-8226 leukemia 90.1% | OVCAR-8 ovarian 91.3% | OVCAR-4 ovarian 105% | SK-OV-3 ovarian 109% | IGROV1 ovarian 92.2% | OVCAR-3 ovarian 115% | HS 578T breast 101% | NCI/ADR-RES ovarian 94.4% | T-47D breast 107% | BT-549 breast 106% | MDA-MB-435 melanoma 99.9% | SW-620 colon 102% | MCF7 breast 97% | HCT-116 colon 102% | HCC-2998 colon 104% | KM12 colon 103%

CCOC(=O)CSc1c(-c2ccccc2)c2cc(Cl)ccc2[nH]c1=O
inactive: OVCAR-8 ovarian 115% | OVCAR-5 ovarian 105% | OVCAR-4 ovarian 89.1% | SK-OV-3 ovarian 107% | IGROV1 ovarian 99.1% | OVCAR-3 ovarian 106% | HS 578T breast 84.2% | NCI/ADR-RES ovarian 84.3% | T-47D breast 98.1% | BT-549 breast 103% | SW-620 colon 102% | MCF7 breast 93.3% | HCT-116 colon 92.1% | HCC-2998 colon 103% | KM12 colon 98.1%

C=C[C@@H]1CCC/C=C/[C@@H]2C[C@H](O)C[C@H]2[C@H](O)/C=C/C(=O)O1
active: OVCAR-3 ovarian -30.8% | NCI/ADR-RES ovarian 1.8% | T-47D breast -40.9% | SW-620 colon -15.9% | MCF7 breast -14.8% | HCT-116 colon -0.456% | HCC-2998 colon -23.3% | KM12 colon -36.3%
inactive: RPMI-8226 leukemia 23.6% | OVCAR-8 ovarian 21.4% | OVCAR-4 ovarian 23.8% | SK-OV-3 ovarian 20.5% | IGROV1 ovarian 11.8% | HS 578T breast 31.3% | BT-549 breast 40.6% | MDA-MB-435 melanoma 12.9%

CN1C(=O)N(C)C2C1NN=c1s/c(=C\c3c[nH]c4ccccc34)c(=O)n12 (centres undefined)
inactive: OVCAR-8 ovarian 24.1% | OVCAR-5 ovarian 42.7% | OVCAR-4 ovarian 103% | IGROV1 ovarian 18.7% | HS 578T breast 18.7% | NCI/ADR-RES ovarian 15.6% | T-47D breast 82.6% | BT-549 breast 12.3% | MDA-MB-435 melanoma 102% | SW-620 colon 28.6% | MCF7 breast 16% | HCC-2998 colon 27.3%
active: OVCAR-3 ovarian 8.1% | HCT-116 colon 5.95% | KM12 colon 4.61%

COc1ccc2[nH]c(O)c(N=NC(=O)c3oc4ccccc4c3C)c2c1
active: OVCAR-4 ovarian -52.8% | IGROV1 ovarian 6.33% | OVCAR-3 ovarian -65.5% | T-47D breast -39.2%
inactive: OVCAR-8 ovarian 37.8% | OVCAR-5 ovarian 41.7% | HS 578T breast 25.5% | NCI/ADR-RES ovarian 30.5% | BT-549 breast 70.1% | MDA-MB-435 melanoma 28.9% | SW-620 colon 35.1% | MCF7 breast 22.9% | HCC-2998 colon 45.5% | KM12 colon 43.8%

O=C1N=c2ccccc2=C1c1sc(=Nc2ccccc2)n(Nc2ccccc2)c1O
inactive: OVCAR-8 ovarian 105% | OVCAR-5 ovarian 101% | OVCAR-4 ovarian 43.5% | IGROV1 ovarian 96.2% | OVCAR-3 ovarian 110% | HS 578T breast 102% | NCI/ADR-RES ovarian 108% | BT-549 breast 106% | SW-620 colon 108% | MCF7 breast 103% | HCT-116 colon 104% | HCC-2998 colon 116% | KM12 colon 103%
active: MDA-MB-435 melanoma -23%

O=CCCCC(O)C=O (centres undefined)
inactive: OVCAR-8 ovarian 106% | OVCAR-5 ovarian 106% | OVCAR-4 ovarian 103% | SK-OV-3 ovarian 104% | IGROV1 ovarian 108% | OVCAR-3 ovarian 109% | HS 578T breast 98.1% | NCI/ADR-RES ovarian 99.2% | BT-549 breast 112% | MDA-MB-435 melanoma 105% | SW-620 colon 96.9% | MCF7 breast 98.9% | HCT-116 colon 109% | HCC-2998 colon 105% | KM12 colon 103%

CCOC(=O)c1sc(-c2ccc(OS(=O)(=O)c3cccs3)c(C=O)c2)nc1C
inactive: OVCAR-5 ovarian 33.1% | SK-OV-3 ovarian 123% | HS 578T breast 11.2% | T-47D breast 19.1% | HCC-2998 colon 46.4%
active: OVCAR-8 ovarian -5.05% | OVCAR-4 ovarian 4.5% | IGROV1 ovarian -36.2% | OVCAR-3 ovarian -9.03% | NCI/ADR-RES ovarian -2.63% | BT-549 breast -7.24% | MDA-MB-435 melanoma -15.1% | SW-620 colon 8.51% | HCT-116 colon 2.95% | KM12 colon 0.602%

NC(=O)CSc1nc(-c2ccc(F)cc2)cc(-c2ccco2)n1
inactive: RPMI-8226 leukemia 98.5% | OVCAR-8 ovarian 98.1% | OVCAR-4 ovarian 100% | SK-OV-3 ovarian 102% | IGROV1 ovarian 94% | OVCAR-3 ovarian 111% | HS 578T breast 115% | NCI/ADR-RES ovarian 105% | T-47D breast 64.1% | BT-549 breast 99.5% | MDA-MB-435 melanoma 104% | SW-620 colon 116% | HCC-2998 colon 109% | KM12 colon 106%

Cc1ccc(Cn2c(N3CCC(C(=O)NCc4cccs4)CC3)nc3ccccc32)cc1
inactive: RPMI-8226 leukemia 73.7% | OVCAR-8 ovarian 94.3% | OVCAR-5 ovarian 107% | SK-OV-3 ovarian 97.4% | OVCAR-3 ovarian 76.6% | HS 578T breast 79.9% | NCI/ADR-RES ovarian 86.2% | T-47D breast 114% | BT-549 breast 75% | MDA-MB-435 melanoma 90% | SW-620 colon 93.6% | MCF7 breast 95.2% | HCC-2998 colon 90.1% | KM12 colon 54.8%

Cc1ccc2nc(NC(=O)CSC(=S)N3CCN(c4ccccc4)CC3)sc2c1
active: IGROV1 ovarian -4.12%
inactive: RPMI-8226 leukemia 79.3% | OVCAR-5 ovarian 95.6% | OVCAR-4 ovarian 92.7% | SK-OV-3 ovarian 111% | OVCAR-3 ovarian 104% | HS 578T breast 104% | NCI/ADR-RES ovarian 88.2% | BT-549 breast 102% | MDA-MB-435 melanoma 111% | SW-620 colon 109% | MCF7 breast 95% | HCT-116 colon 95% | KM12 colon 95.1%

CCOC(=O)C(CC(=O)O)=C(C(=O)OCC)C(=O)OCC
inactive: OVCAR-8 ovarian 99.9% | OVCAR-5 ovarian 109% | OVCAR-4 ovarian 90.2% | SK-OV-3 ovarian 110% | IGROV1 ovarian 111% | OVCAR-3 ovarian 111% | HS 578T breast 107% | NCI/ADR-RES ovarian 112% | T-47D breast 100% | BT-549 breast 122% | MDA-MB-435 melanoma 103% | SW-620 colon 105% | MCF7 breast 92% | HCT-116 colon 99.8% | HCC-2998 colon 104% | KM12 colon 103%

From PubChem BioAssay (NCI)
